Assay [1] is described as follows: qHTS of pediatric cancer cell lines to identify multiple opportunities for drug repurposing: Confirmatory screen for BT-37 cells (AID 1347117).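 Further: viability measured after 48 h of compound exposure; nearly all actives have a fitted effect of over 55% in size.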 The essentials:
(§1)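 Cells (500-1,000/well) rested 5 h, then received compounds for 48 h; metabolically active cells were measured by CellTiter-Glo luminescence. Final concentrations spanned up to 46 µM (MIPE, 11-point) or 0.59 nM-46 µM (NPC, 8-point) in primary screens, 11-point in follow-ups.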
For orientation: In qHTS, concentration-response curves come from the screen itself.

Assay [2] in a line: qHTS of pediatric cancer cell lines to identify multiple opportunities for drug repurposing: Confirmatory screen for TC32 cells (AID 1347118).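 Further: cells exposed to compound for 48 h before the read; nearly all actives have a fitted effect of over 65% in size.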 The essentials: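 Luminescent CellTiter-Glo read-out of metabolically active TC32 cells after 48 h compound exposure. Primary: MIPE 11-point, 0.78 nM–46 µM; NPC 8-point, 0.59 nM–46 µM. Confirmatory: 11-point dilutions.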
A short description of assay [3]: qHTS of pediatric cancer cell lines to identify multiple opportunities for drug repurposing: Confirmatory screen for U-2 OS cells (AID 1347122). Further: nearly all actives have a fitted effect of over 65% in size. Summed up:
as §1

Assay [4] can be described thus: qHTS of pediatric cancer cell lines to identify multiple opportunities for drug repurposing: Confirmatory screen for Rh41 cells (AID 1347123). Further: nearly all actives have a fitted effect of over 60% in size. The essentials: as §1
Assay [5] in a line: qHTS of pediatric cancer cell lines to identify multiple opportunities for drug repurposing: Confirmatory screen for RD cells (AID 1347124).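 Further: cells exposed to compound for 48 h before viability readout; nearly all actives have a fitted effect of over 65% in size.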 The essentials: as §1
Assay [6] in a line: qHTS of pediatric cancer cell lines to identify multiple opportunities for drug repurposing: Confirmatory screen for Rh18 cells (AID 1347125). Further: nearly all actives have a fitted effect of over 55% in size. The essentials: as §1
Assay [7] is described as follows: qHTS of pediatric cancer cell lines to identify multiple opportunities for drug repurposing: Confirmatory screen for Rh30 cells (AID 1347126). Further: nearly all actives have a fitted effect of over 55% in size. The essentials: as §1
A short description of assay [8]: qHTS of pediatric cancer cell lines to identify multiple opportunities for drug repurposing: Confirmatory screen for Saos-2 cells (AID 1347127). Further: nearly all actives have a fitted effect of over 60% in size. The essentials:
as §1

A short description of assay [9]: qHTS of pediatric cancer cell lines to identify multiple opportunities for drug repurposing: Confirmatory screen for OHS-50 cells (AID 1347128).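 Further: compound exposure lasted 48 h at 37 degrees C; nearly all actives have a fitted effect of over 55% in size.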 Summed up:
as §1

A short description of assay [10]: qHTS of pediatric cancer cell lines to identify multiple opportunities for drug repurposing: Confirmatory screen for SK-N-SH cells (AID 1347129).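 Further: cells exposed to compound for 48 h before viability read; nearly all actives have a fitted effect of over 60% in size.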 The essentials:
as §1

In assay [11] the test system is Zika virus NS2B-NS3 protease. Description: Primary screen GU AMC qHTS for Zika virus inhibitors (AID 1347154). Further: nearly all actives have a fitted effect of over 70% in size. Summed up: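 Fluorogenic AMC-substrate cleavage by noncovalent NS2B-NS3 protease complex (25 nM, pH 8.0 Tris buffer with Tween 20) followed for 15 minutes at room temperature (~20% conversion). Percent inhibition from ex340/em450 signal change, fitted by 4-parameter Hill equation.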

The next assay has as its target Furin (Homo sapiens) (UniProt P09958). The experiment in a line: Furin counterscreen qHTS for Zika virus inhibitors (AID 1347149). Further: nearly all actives have a fitted effect of over 70% in size. The essentials:
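Fluorogenic cleavage of BOC-RVRR-AMC (2 microM final, Km ~15 µM) was monitored (ex 340, em 450 nm) at 37C after 15 min RT preincubation of 5 nM furin with compounds in HEPES pH 7.0 buffer with CaCl2 and Triton X-100. Percent inhibition was fitted to a 4-parameter Hill curve.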
In general terms: The purpose of a counterscreen is to sort out artefacts and off-target activity.

Assay [12] has as its system Zika virus NS2B-NS3 protease (unlinked complex). Description: Confirmatory screen GU AMC qHTS for Zika virus inhibitors (AID 1347153). Further: nearly all actives have a fitted effect of over 70% in size. Summed up: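 Noncovalent NS2B hydrophilic domain/NS3 protease complex (25 nM) in 10 mM Tris-HCl pH 8.0, 0.01% Tween 20 was preincubated 15 min at room temperature with compounds. Then 10 µM AMC substrate (Km 18.3 µM) was added; fluorescence was read over 15 min and fitted to a 4-parameter Hill equation.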

Assay [13] shares this test system. The experiment in a line: Primary screen GU Rhodamine qHTS for Zika virus inhibitors: Unlinked NS2B-NS3 protease assay (AID 1347159). Further: nearly all actives have a fitted effect of over 60% in size. The essentials:
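Noncovalent NS2B hydrophilic domain–NS3 protease domain complex (25 nM) preincubated 15 min at room temperature with compounds (up to 114 microM) in 10 mM Tris-HCl pH 8.0, 0.01% Tween 20; 1.5 microM Rhodamine110 substrate added, fluorescence change over 15 min fitted to Hill equation.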

Assay [14] can be described thus: qHTS of pediatric cancer cell lines to identify multiple opportunities for drug repurposing: Confirmatory screen for MG 63 (6-TG R) cells (AID 1347119). Further: nearly all actives have a fitted effect of over 55% in size. Summed up: as §1
Assay [15] is described as follows: qHTS of pediatric cancer cell lines to identify multiple opportunities for drug repurposing: Confirmatory screen for control Hh wild type fibroblast cells (AID 1347121). Further: nearly all actives have a fitted effect of over 70% in size. Summed up: as §1
Assay [16] can be described thus: Confirmatory screen GU Rhodamine qHTS for Zika virus inhibitors qHTS (AID 1347157). Further: nearly all actives have a fitted effect of over 70% in size. Summed up:
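A qHTS format was used, with compound concentrations ranging up to 114 microM. Each compound was preincubated with 25 nM NS2B-NS3 protease, and the substrate was then added at 1.5 microM. Curves were fitted with a 4-parameter Hill model.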

The values below come from PubChem BioAssay (NCATS).

Results filed as inconclusive are left out. Calls of active or inactive are those of the source. The call rests on the fitted dose curve; in most records, active means well fitted curve in the direction sought with a large enough effect; inconclusive means small, poorly fitted or top-dose-only effect, or another doubt; inactive means no such curve, though single readings can be large; an effect the other way counts as inactive or inconclusive.
Potency means the concentration at half of the fitted maximal effect.

Sequence of Furin (Homo sapiens) (P09958 whole entry, looked up): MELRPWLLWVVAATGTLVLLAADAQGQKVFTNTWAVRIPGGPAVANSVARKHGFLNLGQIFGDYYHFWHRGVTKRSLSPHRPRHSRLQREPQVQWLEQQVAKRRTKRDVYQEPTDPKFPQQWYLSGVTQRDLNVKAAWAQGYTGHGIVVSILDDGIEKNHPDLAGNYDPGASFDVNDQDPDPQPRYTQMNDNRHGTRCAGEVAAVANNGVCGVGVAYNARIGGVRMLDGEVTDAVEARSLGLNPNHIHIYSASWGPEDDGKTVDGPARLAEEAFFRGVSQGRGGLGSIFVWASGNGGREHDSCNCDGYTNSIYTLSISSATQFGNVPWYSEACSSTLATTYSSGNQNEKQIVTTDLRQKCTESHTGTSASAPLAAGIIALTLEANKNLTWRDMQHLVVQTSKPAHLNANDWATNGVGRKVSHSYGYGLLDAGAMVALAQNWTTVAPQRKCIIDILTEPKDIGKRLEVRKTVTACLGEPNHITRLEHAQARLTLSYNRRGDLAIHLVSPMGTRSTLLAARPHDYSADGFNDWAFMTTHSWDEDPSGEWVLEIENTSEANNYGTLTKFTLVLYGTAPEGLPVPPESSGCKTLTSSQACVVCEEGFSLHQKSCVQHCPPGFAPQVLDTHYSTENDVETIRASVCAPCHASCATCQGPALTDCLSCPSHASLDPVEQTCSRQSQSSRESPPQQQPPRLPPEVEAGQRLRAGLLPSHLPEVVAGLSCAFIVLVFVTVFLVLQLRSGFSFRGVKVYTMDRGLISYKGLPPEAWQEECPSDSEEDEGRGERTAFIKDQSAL

As to `Cc1nc2cnc3ccc(C#Cc4cccnc4)cc3c2n1-c1ccc(C(C)(C)C#N)cc1`, the Potency in assay [1] is 1.51 µM (active); in [2] it was 676 nM (active); in [3] it was 2.14 µM (active); in assay [4], 851 nM (active); in [5], 12 µM (active); in assay [6], 1.91 µM (active). Also, the Potency was 1.35 µM (active) in assay [7], 5.37 µM (active) in [8], 3.39 µM (active) in assay [9] and 2.15 µM (active) in assay [10]. Besides, the Potency result in assay [11] is “inactive”.

For the compound `CCS(=O)(=O)c1cccc(-c2cc(C(=O)NC3CCN(C)CC3)c(C)c3[nH]c4ncc(C)cc4c23)c1`, the Potency in [1] was 1.85 µM (active); in [2], 117 nM (active); in assay [3], 10.4 µM (active); in assay [4] it was 657 nM (active); in [5], 2.61 µM (active); in assay [6], 1.85 µM (active). For the same compound, the Potency in [7] was 0.522 µM (active); in [8], 1.04 µM (active); in [9] it was 1.85 µM (active); in assay [10], 2.09 µM (active); with Furin (Homo sapiens), 24.1 µM (active); in assay [12], 24.1 µM (active). In [11], the Potency is 24.1 µM (active). Further, in assay [13], the Potency result is “inactive”.

As to `Cc1cc(Nc2cc(N3CCN(C)CC3)nc(Sc3ccc(NC(=O)C4CC4)cc3)n2)n[nH]1`, the Potency was 92.8 nM (active) in [2]; 2.61 µM (active) in [14]; 9.27 µM (active) in assay [3]; 9270 nM (active) in assay [4]; 5.85 µM (active) in [7]; 16.5 µM (active) in [8]. The values for the Potency in assay [9] and in assay [10] were 9.27 µM (active) and 11.8 µM (active), respectively. Besides, the Potency result in assay [15], in [11] and in [13] was “inactive” in each case.

`Cc1cn2c(-c3cn[nH]c3)cnc2c(Nc2ccc(C(=O)N3CCNCC3)cc2F)n1`: the Potency in assay [1] is 10.4 µM (active); in assay [4], 5850 nM (active); in assay [7], 16.5 µM (active); in assay [9], 16.5 µM (active); in assay [10] it was 7.43 µM (active). The Potency result in assay [15], in assay [5] and in [11] was “inactive” throughout.

In the case of `CC=CC1=C(C(=O)O)N2C(=O)[C@H](NC(=O)[C@H](N)c3ccc(O)cc3)[C@@H]2SC1`, the Potency entry in assay [1], in assay [14], in [15], in assay [3], in [5] and in assay [6] was “inactive” throughout. Moreover, the Potency result in assay [7], in [9], in [10] and in assay [11] was “inactive” in each case.

In the case of `CN1CC[C@@H](c2c(O)cc(O)c3c(=O)cc(-c4ccccc4Cl)oc23)[C@@H](O)C1`, the Potency in assay [1] was 0.414 µM (active); in assay [4], 369 nM (active); in assay [5], 0.737 µM (active); in assay [6] it was 1.17 µM (active); in assay [7], 0.369 µM (active); in [8], 0.522 µM (active). Besides, the figures for the Potency in assay [9] and in [10] were 0.414 µM (active) and 0.418 µM (active), respectively. The Potency entry in [15] and in [11] was “inactive” each time.

In the case of `CS(=O)(=O)N1CCN(Cc2cc3nc(-c4cccc5[nH]ncc45)nc(N4CCOCC4)c3s2)CC1`, the Potency is 15.1 µM (active) in assay [1]; 1350 nM (active) in assay [2]; 851 nM (active) in assay [4]; 1.07 µM (active) in assay [6]; 1.07 µM (active) in assay [7]; 5.37 µM (active) in assay [9]. The Potency in assay [10] was 4.29 µM (active). In addition, the Potency result in assay [13] was “inactive”.

As to `Cc1ccc(C(=O)Nc2ccc(CN3CCN(C)CC3)c(C(F)(F)F)c2)cc1C#Cc1cnc2cccnn12`, the Potency in [2] is 3.7 nM (active); in [4], 585 nM (active); in assay [5], 20.8 µM (active); in assay [6], 10.4 µM (active); in [7], 5.22 µM (active); in [10], 1.48 µM (active). The Potency in assay [11] was 34.1 µM (active). Further, the Potency result in [14], in assay [15], in assay [9] and in assay [13] was “inactive” throughout.

Regarding `CC(C)c1nn(-c2c(Cl)cccc2Cl)c2nc(Cc3ccc(OCCO)cc3)[nH]c(=O)c12`, the Potency was 0.0827 µM (active) in [1]; 131 nM (active) in assay [2]; 0.0827 µM (active) in assay [3]; 0.208 µM (active) in assay [5]; 0.0827 µM (active) in assay [8]; 0.104 µM (active) in assay [9]. In addition, the Potency in assay [10] is 0.118 µM (active). Further, the Potency entry in assay [11] and in assay [13] was “inactive” each time.

Consider `O=C(C=Cc1cccnc1)NCCCCC1CCN(C(=O)c2ccccc2)CC1`, for which the Potency entry in [1], in assay [14], in assay [15], in assay [3], in assay [5] and in assay [6] was “inactive” throughout. Further, the Potency entry in assay [7], in [9], in [10] and in assay [11] was “inactive” in each case.

Take `C=CC(=O)Nc1cccc(Oc2nc(Nc3ccc(N4CCN(C)CC4)cc3)ncc2Cl)c1`: the Potency was 1170 nM (active) in [2]; 2.93 µM (active) in assay [14]; 20.8 µM (active) in assay [15]; 2.93 µM (active) in [8]; 5.22 µM (active) in assay [9]; 2.96 µM (active) in assay [10]. Further, the Potency entry in assay [11] and in assay [13] was “inactive” throughout.

Take `COc1cccc(-c2ccc(NC(=O)C3=C(C(=O)O)CCC3)c(F)c2)c1`: the Potency in assay [2] is 18500 nM (active); in [3], 14.7 µM (active); in [5], 1.17 µM (active); in [7], 7.37 µM (active); in assay [13], 17.8 µM (active). Moreover, the Potency entry in assay [15], in assay [6], in assay [9], in [10] and in assay [11] was “inactive” in each case.

For `COc1cc2nccc(Oc3ccc(NC(=O)C4(C(=O)Nc5ccc(F)cc5)CC4)cc3)c2cc1OC`, the Potency in assay [2] is 18500 nM (active); in assay [8], 18.5 µM (active); in assay [9], 20.8 µM (active). For the same compound, the Potency result in assay [15], in [5] and in assay [11] was “inactive” in each case.

With `CC(=O)SC[C@@H](C)C(=O)N1CCC[C@H]1C(=O)N[C@@H](Cc1ccccc1)C(=O)O`, the Potency entry in [11] is “inactive”.

As for `O=C(O)C1(Cc2cccc(Nc3nccs3)n2)CCC(Oc2cccc(Cl)c2F)CC1` (centres undefined), in the assay with Furin (Homo sapiens), the Potency result is “inactive”. For the same compound, the Potency is 6.98 µM (active) in assay [16] and 6.31 µM (active) in assay [13].

Consider `CC(C)(C)NC(=O)[C@H]1CN(Cc2cccnc2)CCN1C[C@@H](O)C[C@@H](Cc1ccccc1)C(=O)N[C@H]1c2ccccc2C[C@H]1O`, for which the Potency in [14] is 23.3 µM (active); in assay [3] it was 23.3 µM (active); in assay [7], 18.5 µM (active). Further, the Potency result in assay [15], in assay [5], in assay [6], in assay [10] and in assay [11] was “inactive” each time.

In the case of `C[C@H]1C[C@@H]2[C@@H]([C@@H](O)C[C@@]3(C)[C@H]2CC[C@]3(O)C(=O)CO)[C@@]2(C)C=CC(=O)C=C12`, in [11], the Potency entry was “inactive”.
